Values joined by “and” are separate entries in the source; they are usually repeats but may differ in a detail not shown here. Equal entries are not always repeated. Results filed as inconclusive are left out. Where a structure was tested more than once in an assay, its records may differ in their call. Active and inactive are the calls of the source. Rule for the calls, unless noted: active = hit-call score of the fitted dose curve at least 0.9, where 1 is the maximum; inactive = score below 0.9.

Experimental findings from PubChem BioAssay (EPA / NIEHS) are described below.

A short description of assay [1]: CCTE_Deisenroth_AIME_384WELL_CTox_Inactive: Cytotoxicity Assessment (CTOX) in CCTE's 384-well Estrogen Receptor Transactivation Assay without AIME metabolic competence (metabolism negative), Deisenroth Lab (AID 2284039; active = hit-call score of the fitted dose curve at least 0.9, where 1 is the maximum;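 note: cell viability via live-cell protease substrate cleaved to fluorescent probe; cells exposed 24 h to medium preincubated 2 h with alginate-water beads without S9; loss of fluorescence signal means loss of viability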). The procedure, abridged:
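Fluorescent protease-substrate viability readout after 24 h exposure of VM7Luc4E2 cells to conditioned medium. Chemicals (0.002–200 uM) first sat 2 h over alginate-water beads, no S9. Data fitted bidirectionally, loss of signal meaning viability loss.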

Assay [2] concerns the target Estrogen receptor (Homo sapiens) (UniProt P03372). The assay can be described thus: CCTE_Deisenroth_AIME_384WELL_LUC_Shift: CCTE's 384-well Estrogen Receptor Transactivation Assay with AIME metabolic competence data shift (ERTA luciferase; difference in metabolism positive and negative), Deisenroth Lab (AID 2284041).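 Note: shift is response with S9 minus without S9 so positive means metabolism raised ER signal.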 The procedure, abridged: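 Here, parent compounds undergo 2 h phase I metabolism by PB/BNF-induced rat S9 before 24 h transactivation in VM7Luc4E2 cells; the curve models S9-positive minus S9-negative response over a 10-point series.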

A short description of assay [3]: CCTE_Shafer_MEA_acute_LDH: CCTE's Lactate Dehydrogenase Assay for Cytotoxicity in the Neural Acute Assay, Shafer Lab (AID 2284086; active = hit-call score of the fitted dose curve at least 0.9, where 1 is the maximum;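 note: active means LDH release rises above DMSO vehicle level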). Put shortly:
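Rat cortical neurons cultured on microelectrode arrays; baseline 40-min recording, compound added, second 40-min recording; medium then sampled for released LDH (colorimetric kit, 490 nm). DMSO = negative control.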

A short description of assay [4]: CCTE_Shafer_MEA_dev_active_electrodes_number: CCTE's Neural Network Formation Assay for Number of Active Electrodes, Shafer Lab (AID 2284040; active = hit-call score of the fitted dose curve at least 0.9, where 1 is the maximum;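 for AC50: potency for loss of active electrodes versus DMSO so lower counts are hits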). Put shortly:
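Primary rat cortical neurons on 16-electrode MEA wells, exposed from day 0 through day 12 with compound renewed at DIV 5 and 9 feeds. Active electrodes (mean firing ≥5 spikes/min) counted at DIV 5, 7, 9, 12; trapezoidal AUC across days, loss-of-signal versus DMSO.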

Assay [5] is described as follows: CCTE_Shafer_MEA_dev_burst_rate: CCTE's Neural Network Formation Assay for Burst Rate, Shafer Lab (AID 2284042).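 For AC50: potency for loss of burst rate below DMSO control.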 Put shortly:
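Exposure ran continuously over 12 days of network development in rat cortical cultures, with compound refreshed during full media changes on DIV 5 and 9. Single-electrode bursts per recording time, well-mean over active electrodes, trapezoidal AUC across days 5–12, fitted downward relative to DMSO.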

Assay [6] can be described thus: CCTE_Shafer_MEA_dev_bursting_electrodes_number: CCTE's Neural Network Formation Assay for Number of Bursting Electrodes, Shafer Lab (AID 2284043; active = hit-call score of the fitted dose curve at least 0.9, where 1 is the maximum;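 for AC50: potency is for loss of bursting electrodes relative to DMSO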). The procedure, abridged: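 Primary rat cortical neurons were cultured on PEI-coated 48-well MEA plates (16 electrodes/well) and exposed from plating through day 12, with compound renewed at feeds on DIV 5 and 9. Electrodes bursting ≥1 per 2 min were counted on DIV 5, 7, 9, 12; trapezoidal AUC taken.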

Assay [7] is described as follows: CCTE_Shafer_MEA_dev_interburst_interval_mean: CCTE's Neural Network Formation Assay for Mean Interburst Interval, Shafer Lab (AID 2284046).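 Note: curve fitted for decrease in interburst interval relative to DMSO.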 Put shortly: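 Primary rat cortical neurons on PEI-coated 48-well MEA plates (laminin added with cells at plating) (16 electrodes/well), exposed from plating day 0 with renewal at DIV 5 and 9. Mean inter-burst interval averaged over bursting electrodes, AUC across days 5, 7, 9, 12; DMSO baseline.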

The nature of assay [8]: CCTE_Shafer_MEA_dev_inter_network_spike_interval_mean: CCTE's Neural Network Formation Assay for Mean Inter-network Spike Interval, Shafer Lab (AID 2284047).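 For AC50: potency for a decrease in mean inter-network spike interval below DMSO.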 Put shortly:
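Mean time between consecutive network-spike peaks, recorded extracellularly (adaptive spike detection) on DIV 5, 7, 9 and 12, summarized as trapezoidal AUC. Rat cortical cultures on MEAs dosed continuously days 0–12, re-dosed at feeds; loss-of-signal fit relative to DMSO.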

A short description of assay [9]: CCTE_Shafer_MEA_dev_network_spike_number: CCTE's Neural Network Formation Assay for Number of Network Spikes, Shafer Lab (AID 2284048).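 For AC50: fit as a loss of signal meaning fewer network spikes than DMSO.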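 Note: synchronized bursts across electrodes counted on days 5 7 9 12 and integrated as AUC.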 Put shortly: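 Primary rat cortical neurons were seeded at 1.5 x 10^5 cells/well on PEI-coated 16-electrode MEA wells with laminin, exposed from plating day 0, compound renewed at DIV 5 and 9. Network spikes were recorded on days 5, 7, 9, 12 and summarized as trapezoidal AUC versus DMSO.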

The nature of assay [10]: CCTE_Shafer_MEA_dev_network_spike_peak: CCTE's Neural Network Formation Assay for Mean Number of Electrodes in Network Spike, Shafer Lab (AID 2284049).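 For AC50: fitted for loss of signal meaning fewer electrodes in network spikes than DMSO.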 Put shortly: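 Continuous 12-day exposure of rat cortical cultures, starting at plating, on MEA plates. Endpoint: electrodes participating in network-spike peaks, AUC across DIV 5–12, DMSO as negative control.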
Assay [11] in a line: CCTE_Shafer_MEA_dev_spike_duration_mean: CCTE's Neural Network Formation Assay for Mean Spike Duration, Shafer Lab (AID 2284051).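 For AC50: potency for a decrease in mean network spike duration versus DMSO.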 The procedure, abridged: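 Spontaneous activity was recorded on days 5, 7, 9 and 12 from rat cortical cultures grown on microelectrode arrays and dosed continuously from day 0, with media and compound renewed after the DIV 5 and 9 recordings. Network-spike duration was collapsed by area under the curve.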

Assay [12] is described as follows: CCTE_Shafer_MEA_dev_per_network_spike_spike_number_mean: CCTE's Neural Network Formation Assay for Mean Number of Spikes in a Network Spike, Shafer Lab (AID 2284053).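 For AC50: fitted as decrease in spikes per network spike relative to DMSO.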 The procedure, abridged:
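Mean spike count within each network spike, taken in a 0.05 s window at its peak, was recorded on days 5, 7, 9 and 12 and integrated as trapezoidal area under the curve. Rat cortical cultures on MEA plates received continuous compound from day 0, refreshed at medium changes on DIV 5 and 9.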

The nature of assay [13]: CCTE_Shafer_MEA_dev_per_network_spike_spike_percent: CCTE's Neural Network Formation Assay for Percent of Spikes in a Network Spike, Shafer Lab (AID 2284054). The procedure, abridged:
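Primary rat cortical neurons on 16-electrode MEA wells (PEI-coated, laminin at plating), exposed from day 0 with renewal at DIV 5 and 9; spikes within 0.05 s of network-spike peaks over total spikes, AUC across days 5, 7, 9, 12.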

Assay [14] is described as follows: CCTE_Shafer_MEA_dev_AB: CCTE's Alamar Blue Assay for Cytotoxicity in the Neural Network Formation Assay, Shafer Lab (AID 2284083; active = hit-call score of the fitted dose curve at least 0.9, where 1 is the maximum;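 note: resazurin reduction fluorescence as viability of cultured neurons; twelve days of exposure from plating with re-dosing on DIV 5 and 9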). The procedure, abridged: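 Resazurin fluorescence, relative to DMSO, gauges viability after twelve days of exposure that began at plating of rat cortical neurons (1.5 x 10^5 cells/well, 48-well MEA); treatment renewed with full medium exchange on DIV 5 and 9.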

Assay [15] is described as follows: CCTE_Shafer_MEA_dev_mutual_information_norm: CCTE's Neural Network Formation Assay for Mutual Information Normalization, Shafer Lab (AID 2284091).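 For AC50: mutual information between electrodes summarised as area under curve across four recording days; potency is for a decrease in mutual information relative to DMSO.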 Put shortly:
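Rat cortical cultures, 48-well MEA, continuous exposure DIV 0–12 with full media/compound change DIV 5 and 9. Readout: inter-electrode mutual information, AxIS adaptive spike detection; AUC across DIV 5/7/9/12 recordings; DMSO baseline, negative fitting direction.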

A short description of assay [16]: CCTE_Shafer_MEA_acute_AB: CCTE's Alamar Blue Assay for Cytotoxicity in the Neural Acute Assay, Shafer Lab (AID 2284069; active = hit-call score of the fitted dose curve at least 0.9, where 1 is the maximum;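 note: active compounds lower the viability signal compared with DMSO wells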). The procedure, abridged: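 Resazurin reduction (CellTiter Blue, 1:6 in fresh medium) read at ex 544/em 590 nm marks viability loss relative to DMSO. Cells: primary rat cortical neuron networks on microelectrode arrays, treated after baseline recording at 13 or 15 days in vitro.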

Another assay has as its system DIO2 (gene 1734). The assay can be described thus: CCTE_GLTED_hDIO2: CCTE's human Deiodinase 2 (DIO2) Inhibition Assay, Great Lakes Toxicology and Ecology Division (GLTED) Lab (AID 2284050; active = hit-call score of the fitted dose curve at least 0.9, where 1 is the maximum). Put shortly:
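hDIO2 enzyme + test chem, 3 h → free iodide from substrate; step 2: Sandell-Kolthoff (Ce IV reduction by As, iodide-catalysed), spectrophotometric read. Triplicate plates; DMSO = baseline.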

In another assay the test system is DIO3 (gene 1735). The assay can be described thus: CCTE_GLTED_hDIO3: CCTE's human Deiodinase 3 (DIO3) Inhibition Assay, Great Lakes Toxicology and Ecology Division (GLTED) Lab (AID 2284055; active = hit-call score of the fitted dose curve at least 0.9, where 1 is the maximum;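 note: potency is for inhibition seen as loss of released iodide signal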). The procedure, abridged:
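Absorbance from the Sandell-Kolthoff reaction reports iodide released by human DIO3 during a 3-hour incubation with chemical. Inhibition scored as signal loss against DMSO controls.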

Estrogen receptor (Homo sapiens), sequence (P03372 whole entry, looked up): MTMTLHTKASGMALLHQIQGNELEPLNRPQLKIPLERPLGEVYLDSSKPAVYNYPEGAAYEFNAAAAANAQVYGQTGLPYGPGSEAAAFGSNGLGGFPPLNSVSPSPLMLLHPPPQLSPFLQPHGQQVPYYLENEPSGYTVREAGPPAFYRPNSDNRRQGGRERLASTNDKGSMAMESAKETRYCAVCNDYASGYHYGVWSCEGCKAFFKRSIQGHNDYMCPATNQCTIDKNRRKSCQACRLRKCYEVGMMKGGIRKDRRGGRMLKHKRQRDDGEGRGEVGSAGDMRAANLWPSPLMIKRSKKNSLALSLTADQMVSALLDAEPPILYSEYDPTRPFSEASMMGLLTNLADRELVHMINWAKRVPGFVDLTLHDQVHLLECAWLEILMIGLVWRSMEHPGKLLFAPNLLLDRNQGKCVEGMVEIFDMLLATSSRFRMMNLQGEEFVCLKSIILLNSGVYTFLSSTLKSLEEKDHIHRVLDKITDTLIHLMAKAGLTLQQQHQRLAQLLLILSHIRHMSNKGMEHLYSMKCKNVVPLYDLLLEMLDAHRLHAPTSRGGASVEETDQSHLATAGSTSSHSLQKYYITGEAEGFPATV

On to `CCCC(=NOCC)C1=C(O)CC(CC(C)SCC)CC1=O` (stereo not drawn), for which the molecule was called inactive in [1], in assay [2] and in assay [3].

Take `O=C(Nc1ccccc1-c1ccc(Cl)cc1)c1cccnc1Cl`: the AC50 in assay [4] is 9.92 µM (active); in assay [5] it was 4.18 µM (active) and 3.1 nM (active); in [6] it was 7.09 µM (active); in assay [7], 2.59 µM (active); in assay [8], 0.01 µM (active); in assay [10], 9.92 µM (active). Also, the AC50 in assay [11] was 4.26 µM (active); in assay [12], 1.13 µM (active); in [14], 77.7 µM (active); in assay [15], 18.3 µM (active). The outcome in assay [4], in assay [2], in [5], in assay [6], in [7] and in [8] was inactive. Besides, the call in [9], in [10], in assay [11], in assay [12], in [13] and in assay [14] was inactive. The molecule was classed as inactive in assay [3] and in [15].

Consider `CCOP(=S)(OCC)Oc1nc(Cl)n(C(C)C)n1`, for which the outcome in assay [1] and in assay [2] was inactive.

As to `CCOC(=O)C(C)OC(=O)c1cc(Oc2ccc(C(F)(F)F)cc2Cl)ccc1[N+](=O)[O-]` (stereo not drawn), the AC50 in assay [1] was 100 µM (active). For the same molecule, the molecule was classed as inactive in assay [4], in [2], in assay [5], in assay [6], in assay [7] and in [8]. The molecule was classed as inactive in assay [9], in assay [10], in [11], in assay [12], in [13] and in assay [16]. Also, the outcome in assay [14], in assay [3] and in assay [15] was inactive.

Turning to `Cc1c(COC(=O)[C@@H]2[C@H](/C=C(\Cl)C(F)(F)F)C2(C)C)cccc1-c1ccccc1`, the AC50 in assay [4] is 2.84 µM (active) and 3.36 µM (active); in [5] it was 768 nM (active) and 2.7 µM (active); in assay [6] it was 1.56 µM (active) and 1.65 µM (active); in assay [7], 2.8 µM (active) and 2.26 µM (active); in assay [8], 2.3 µM (active); in assay [9], 91.2 nM (active) and 495 nM (active). Also, the AC50 in assay [10] is 1.51 µM (active) and 1.19 µM (active); in assay [11], 2.33 µM (active) and 2.32 µM (active); in assay [12] it was 665 nM (active) and 864 nM (active); in assay [13] it was 440 nM (active) and 649 nM (active); in assay [14], 14.6 µM (active) and 14.9 µM (active); in [15] it was 142 nM (active) and 269 nM (active). For the same molecule, the molecule was classed as inactive in assay [8] and in [3].

On to `CC(C)Oc1cccc(NC(=O)c2ccccc2C(F)(F)F)c1`, for which the outcome in assay [1] and in assay [2] was inactive.

Regarding `N#Cc1c(Cl)cccc1Cl`, the molecule was called inactive in assay [1] and in assay [2].

On to `CCN(CC)c1nc(C)cc(OP(=S)(OC)OC)n1`, for which the AC50 in [4] was 33 µM (active); in assay [6] it was 30.5 µM (active); in assay [7], 88.6 µM (active); in assay [10], 30.8 µM (active); in the assay with DIO2 (gene 1734), 31.1 µM (active); in assay [11], 50 µM (active). Also, the AC50 in assay [12] is 29.5 µM (active); in assay [13], 28 µM (active); with DIO3 (gene 1735), 25.3 µM (active); in assay [14], 50 µM (active); in assay [15] it was 21.8 µM (active). Besides, the result in [5], in [8] and in assay [9] was inactive.

In the case of `CNC(=O)Oc1cccc2ccccc12`, the AC50 in [4] was 15 µM (active); in assay [5], 4.84 µM (active); in assay [6] it was 15 µM (active); in [9], 1000 nM (active); in [10] it was 20.3 µM (active) and 22.6 µM (active); in assay [12] it was 20.1 µM (active). Further, the AC50 in assay [13] is 15 µM (active) and 5.05 µM (active); in assay [14], 15 µM (active); in [15], 8.41 µM (active) and 15 µM (active). The result in [5], in [7], in assay [8], in assay [9], in assay [11] and in assay [12] was inactive. Further, the call in [16] and in assay [14] was inactive.

For the molecule `Nc1c(Cl)c(Cl)nc(C(=O)O)c1Cl`, in assay [1], the molecule was called inactive. The AC50 in assay [2] is 5.4 µM (active).

For `CC(C)=CC1C(C(=O)OCc2coc(Cc3ccccc3)c2)C1(C)C` (stereo not drawn), the outcome in assay [1], in assay [4], in [5], in assay [6], in assay [7] and in assay [8] was inactive. The molecule was called inactive in assay [9], in assay [10], in assay [11], in [12], in assay [13] and in [16]. The molecule was called inactive in assay [14], in assay [3] and in [15]. In addition, the AC50 was 38.5 µM (active) in the assay with DIO2 (gene 1734) and 40.5 µM (active) in the assay with DIO3 (gene 1735).
